# Measured values: PubChem BioAssay (Tox21)
# A number with no mark means an inactive call. Calls of active or inactive are those of the source. Calls follow the shape of the dose curve; as a rule, active = well fitted activation curve with a large enough effect in the repeat runs; inconclusive = weak or mixed curves; inactive = flat fitted curve, though single readings scatter.
# Test: A CellTox Green Cytotoxicity Assay to monitor cytotoxicity in HepG2 cells - 0 hour (AID 1224882); also: nearly all actives have a fitted effect of over 35% in size
# Conditions: CellTox Green fluorescence; series mostly up to 76.8 µM; cytotoxicity: at the top concentration
# Source text: National Center for Advancing Translational Sciences [NCATS]
# NIH Chemical Genomics Center [NCGC]
# U.S. Environmental Protection Agency [EPA]
# National Institutes of Environmental Health Sciences [NIEHS]
# National Toxicology Program [NTP]
# Cell-based models are critical for drug discovery. Determining the natural cytotoxic effects resulting from test compounds is an essential research activity. A CellTox Green Cytotoxicity Assay to monitor cytotoxicity in real time of continues cell culture during 40 hours of the compound treatment was used to screen Tox21 10K library compounds in HepG2 cells. CellTox Green Cytotoxicity Assay is a nonlytic, homogeneous, biofluorescent method to measure cytotoxicity in cell culture after experimental manipulation. The assay system uses a proprietary asymmetric cyanine dye that is excluded from viable cells but preferentially stains the dead cell's DNA. […] Viable cells produce no appreciable increases in fluorescence. Therefore, the fluorescence signal produced by the binding interaction with dead cell DNA is proportional to cytotoxicity.
# The mixture of HepG2 cell suspension and reagents were dispensed at 600cells/6 ul/well in 1536-well tissue culture treated black solid bottom plates using a Multidrop dispenser. After the assay plates were incubated at a 37 C/5% CO2 incubator for 5 hours, 23 nL of compounds dissolved in DMSO, positive and negative controls was transferred to the assay plate by a pintool work station. The plates were incubated at 37 C for 40 hours. The fluorescence intensity were measured at 0h, 8h, 16h, 24h, 32h and 40h time points using ViewLux plate reader during compound treatment.
# % is scaled to controls: 0 for no effect and ±100 for the full control effect; potency is read from the fitted curve at half-maximal effect.
Compound,cytotoxicity,Potency
Cc1sccc1Br,-19.3% [at 35.3 µM],–
Cc1nc2c([nH]1)c(=O)n(C)c(=O)n2Cc1ccco1,0.988% [at 35.3 µM],–
COC(=O)CC(C)=O,-4.78%,–
C1CN(CCOCCN2CCOCC2)CCO1,1.16%,–
CC(C)(c1ccc(O)cc1)c1ccc(O)cc1,–,inactive
Cc1ccc(Cl)cc1Cl,0.238%,–
C/C=C(\C)C#N,-3.84%,–
O=C(O)c1ccccc1OP(=O)(O)O,-3.32% [at 35.3 µM],–
NS(=O)(=O)c1ccccc1Cl,4.71%,–
CCCCCCCCCCCCCC=O,11.5% [at 6.97 µM],–
CC(C)(CC(=O)O)C(=O)O,16.3%,–
COC(=O)[C@@H](N)Cc1ccc(O)c(O)c1,-12.6% [at 35.3 µM],–
NS(=O)(=O)c1ccc(C(=O)O)cc1,-14.4% [at 35.3 µM],–
N[C@H](C(=O)O)c1ccc(O)cc1,-7.08% [at 15.8 µM],–
CC(=O)N(CC(O)CO)c1c(I)c(C(=O)NCCO)c(I)c(C(=O)NCC(O)CO)c1I (stereo not given),-1.19% [at 35.3 µM],–
CCN(CC)CCOCCOC(=O)C1(c2ccccc2)CCCC1,-0.282% [at 35.3 µM],–
FC(F)OC(Cl)C(F)(F)F (stereo not given),-0.086%,–
CN1CCN(c2cc3c(cc2F)c(=O)c(C(=O)O)cn3-c2ccc(F)cc2)CC1,-0.426% [at 35.3 µM],–
CC(C)NCCCC1(C(N)=O)c2ccccc2-c2ccccc21,-7.22% [at 35.3 µM],–
CC(C)CCCC(C)N (stereo not given),-14.4% [at 35.3 µM],–

Compound,cytotoxicity,Potency
CO[Si](CCCOCC1CO1)(OC)OC (stereo not given),–,inactive
O=C1NC(=O)[C@@]2(CCOc3ccc(F)cc32)N1,-8.49% [at 35.3 µM],–
CCOC(=O)c1cccc(N)c1,-14.1% [at 35.3 µM],–
Cc1cccn2c(=O)c(-c3nnn[nH]3)cnc12,0.312% [at 15.8 µM],–
N=C(N)c1ccccc1,2.31%,–
CCCCC/C=C\CCC=O,-0.0291%,–
Cc1cnc(NS(=O)(=O)c2ccc(N)cc2)nc1,-0.308% [at 35.3 µM],–
Cc1cccc(C)c1NC(=O)C(C)N (stereo not given),–,21.3 µM (active)
CCN(Cc1ccncc1)C(=O)C(CO)c1ccccc1 (stereo not given),1.39% [at 35.3 µM],–
NC(=O)c1ccc(N)cc1,-0.425%,–
CCC=O,-0.606%,–
CCOC(=O)Nc1ccc(NCc2ccc(F)cc2)nc1N,0.59% [at 35.3 µM],–
COCCc1ccc(OCC(O)CNC(C)C)cc1 (stereo not given),–,inactive
Cc1cc2c(cc1S(N)(=O)=O)S(=O)(=O)CCC2,4.41% [at 35.3 µM],–
COC(=O)c1ccc(C)cc1C1=NC(C)(C(C)C)C(=O)N1 (stereo not given),2.89%,–
CC1(C)CO[C@@H](CC(=O)O)CN1,-9.51% [at 35.3 µM],–
N#Cc1ccc(C2CCCc3cncn32)cc1 (stereo not given),-3.84% [at 35.3 µM],–
CCCc1cc(C(N)=S)ccn1,-6.4% [at 35.3 µM],–
CCC(C)S (stereo not given),-2.37% [at 2.72 µM],–
FC1(F)C(F)(F)C(F)(F)C2(F)C(F)(F)C(F)(F)C(F)(F)C(F)(F)C2(F)C1(F)F (stereo not given),-6.89% [at 35.3 µM],–
